The values that follow come from PubChem BioAssay (NCI).

This is part of a sample that, as a whole, favours compounds with a hit. Of some 83,000 tested, about 20% had one in any assay.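 96-well plates, one dose, 48 hours. Percent growth reported; active if below 10.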 Unmarked numbers belong to inactive results. Active and inactive are the calls of the source.

Common to all, as to assay: NCI-60 one-dose screen, 48 h (100 = growth as untreated, 0 = no growth, -100 = all killed)
Holding throughout (details): 10 µM unless noted

Test [1] deals with SK-MEL-2 melanoma.
Test [2] has as its system EKVX NSCLC.
Test [3] has as its system SN12C renal.
In test [4] the test system is UO-31 renal.
The test system of test [5] is TK-10 renal.
For test [6], the system named is ACHN renal.
The subject of test [7] is CAKI-1 renal.
Test [8] has as its system A498 renal.
Test [9] concerns CCRF-CEM leukemia.
The subject of test [10] is MOLT-4 leukemia.
Test [11] relates to SR leukemia.
Test [12] has as its system RPMI-8226 leukemia.
Test [13] has as its system OVCAR-8 ovarian.
The test system of test [14] is OVCAR-5 ovarian.
Test [15] deals with OVCAR-4 ovarian.
In test [16] the test system is SK-OV-3 ovarian.
In test [17] the test system is IGROV1 ovarian.
The test system of test [18] is OVCAR-3 ovarian.
For test [19], the system named is HS 578T breast.
Test [20] has as its system NCI/ADR-RES ovarian.

Take `O=[N+]([O-])c1ccc(Nc2nc(NCCN3CCOCC3)ncc2[N+](=O)[O-])cc1`: the growth in test [1] was 93.7%; in test [2] it was 88.2%; in test [3] it was 90.2%; in [4], 63.9%; in test [5] it was 76.5%; in test [6], 80.9%. In addition, the growth was 56.7% in test [7]; 79.1% in test [8]; 98.1% in test [9]; 103% in [10]; 107% in [11]; 100% in test [12]. The growth in test [13] was 99.5%; in [14] it was 98.6%; in [15] it was 85.4%; in test [16], 93.4%; in [17], 81%; in [18], 102%. Further, the growth in test [19] was 87.8%; in [20], 89.8%.

`C#CCOc1ccc2ncnc(Nc3cccc(CNC(=O)CCl)c3)c2c1`: the growth was 49.6% [8.25 µM] in test [1]; 58.7% [8.25 µM] in test [2]; 30.3% [8.25 µM] in [3]; 39.8% [8.25 µM] in test [4]; 38% [8.25 µM] in test [5]; 37.8% [8.25 µM] in test [6]. The growth in test [7] was 39.6% [8.25 µM]; in test [8], -1.38% [8.25 µM] (active); in test [9], 14.4% [8.25 µM]; in test [10], 15.1% [8.25 µM]; in test [11] it was 25.1% [8.25 µM]; in [12] it was 37.7% [8.25 µM]. Moreover, the growth was 38.8% [8.25 µM] in [13]; 65.9% [8.25 µM] in [14]; 27.2% [8.25 µM] in test [15]; 48.1% [8.25 µM] in test [16]; -5.04% [8.25 µM] (active) in test [17]; 29.3% [8.25 µM] in test [18]. Further, the growth in test [19] was 37.8% [8.25 µM]; in test [20], 90.3% [8.25 µM].

`COc1cccc(/C=C2\SC(=Nc3ccc(NC(C)=O)cc3)NC2=O)c1OC`: the growth in [1] was 110%; in [2] it was 103%; in test [3] it was 94.6%; in test [4], 60.8%; in test [5], 97.7%; in [6] it was 82.5%. For the same molecule, the growth in [7] is 67.9%; in test [8] it was 58.7%; in test [9], 97.1%; in test [10], 99.2%; in [11], 94.8%; in test [12] it was 96.7%. Moreover, the growth is 93% in test [13]; 91.7% in test [14]; 100% in test [15]; 91.3% in test [16]; 103% in test [17]; 111% in test [18]. Also, the growth in test [19] was 70.5%; in test [20], 102%.

Take `O=C1/C(=C/c2ccc(Cl)cc2)SC(=S)N1CCc1ccc(O)cc1`: the growth in test [1] was 99.7%; in test [2] it was 93.8%; in test [3] it was 80.2%; in test [4] it was 54.6%; in [5], 80.5%; in test [6] it was 99.1%. The growth is 81.3% in [7]; 87.6% in test [8]; 23.1% in test [9]; 54.3% in test [10]; 102% in test [11]; 90.6% in test [12]. For the same molecule, the growth was 97.6% in [13]; 104% in test [14]; 58.4% in [15]; 90.9% in test [16]; 14.6% in test [17]; 98.2% in [18]. Further, the growth is 86.1% in [19] and 98.5% in [20].

For `Cc1cc(C)nc(SC2=C(Nc3cc(Cl)ccc3O)C(=O)N(Cc3ccccc3)C2=O)n1`, the growth was 97.6% [30 µM] in test [1]; 83.9% [30 µM] in test [2]; 91.6% [30 µM] in test [3]; 82.4% [30 µM] in [4]; 23.8% [30 µM] in test [5]; 88.7% [30 µM] in test [6]. Also, the growth is 99.7% [30 µM] in [7]; 75.5% [30 µM] in test [8]; 22.1% [30 µM] in [9]; 46.3% [30 µM] in test [10]; 54% [30 µM] in [11]; 36.5% [30 µM] in test [12]. For the same molecule, the growth was 76.4% [30 µM] in test [13]; 123% [30 µM] in [14]; 71.2% [30 µM] in [15]; 103% [30 µM] in test [16]; 83.8% [30 µM] in [17]; 88.3% [30 µM] in test [18]. Besides, the growth in [19] was 82.7% [30 µM]; in test [20] it was 74.6% [30 µM].

`Cn1cc(-c2nonc2-c2c[nH]c3ccc(F)cc23)c2cccnc21`: the growth in [1] is 90.1%; in test [2] it was 63%; in [3], 85.5%; in test [4], 63.3%; in test [5], 85.9%; in test [6], 78.5%. Moreover, the growth in test [7] is 63.9%; in test [8] it was 85.1%; in test [9], 83%; in [10] it was 63.4%; in test [11], 58.7%; in test [12], 69.2%. The growth in [13] is 89.1%; in test [14], 90.9%; in test [15], 71.3%; in [16], 87.1%; in test [17] it was 61.7%; in test [18] it was 82%. The growth in test [19] is 72.9%; in test [20], 73.1%.

For `O=[N+]([O-])c1cnc(N2CCN(CC3CC3)CC2)nc1N1CCN(CC2CC2)CC1`, the growth in [1] is 98.5%; in [2], 86.5%; in [3], 98.2%; in test [4], 80.2%; in [5], 102%; in test [6] it was 104%. The growth was 92.5% in test [7]; 86.6% in [8]; 106% in test [9]; 103% in test [10]; 115% in test [11]; 100% in test [12]. The growth in test [13] is 104%; in [14] it was 92.2%; in test [15], 95%; in [16], 111%; in test [17], 90.6%; in test [18], 98.6%. In addition, the growth was 77.5% in test [19] and 90.2% in [20].
